Experimental data reported in PubChem BioAssay (Tox21).
Results filed as inconclusive are left out. Calls of active or inactive are those of the source. Unless noted, calls follow the shape of the dose curve; as a rule, active = well fitted curve in the direction sought with a large enough effect in the repeat runs; inconclusive = weak or mixed curves; inactive = no such curve, though single readings can be large; an effect the other way counts as inactive or inconclusive.

Legend:
[1] = A CellTox Green Cytotoxicity Assay to monitor cytotoxicity in HepG2 cells - 0 hour (AID 1224882); also: nearly all actives have a fitted effect of over 35% in size
Summary of the method: (§1)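 Using 1536-well format, dye-containing HepG2 suspension was seeded, allowed 5 h at 37 C/5% CO2, dosed by pintool with compounds, positive and negative controls, and imaged for fluorescence across 40 h.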

[2] = A CellTox Green Cytotoxicity Assay to monitor cytotoxicity in HepG2 cells - 32 hour (AID 1224883); also: nearly all actives have a fitted effect of over 50% in size
Summary of the method: as §1

[3] = A CellTox Green Cytotoxicity Assay to monitor cytotoxicity in HEK293 cells - 8 hour (AID 1224884); also: nearly all actives have a fitted effect of over 35% in size
Summary of the method: (§2)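 Fluorescence intensity, read at 0, 8, 16, 24, 32 and 40 h of compound treatment, reflected dye binding to DNA of dead HEK293 cells; compounds (23 nL, DMSO) were added 5 h after plating cells with reagent.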

[4] = qHTS RealTime-Glo MT Cell Viability Assay in HepG2 cells - 16 hour (AID 1224885); also: nearly all actives have a fitted effect of over 50% in size
Summary of the method: (§3)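 qHTS, HepG2, 600 cells/well, RealTime-Glo (NanoLuc + prosubstrate) added with cells; 5 h preincubation; DMSO compound addition; 37 C; luminescence at 0/8/16/24/32/40 h.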

[5] = qHTS RealTime-Glo MT Cell Viability Assay in HEK293 cells - 24 hour (AID 1224886); also: top concentration of the series differs between compounds; nearly all actives have a fitted effect of over 50% in size
Summary of the method: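 Assay medium contained NanoLuc luciferase plus cell-permeant prosubstrate, added with HEK293 cells at 600 cells/well. After 5 h at 37 C/5% CO2 compounds were added; plates stayed at 37 C for 40 h with serial luminescence reads.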

[6] = qHTS RealTime-Glo MT Cell Viability Assay in HEK293 cells - 8 hour (AID 1224887); also: top concentration of the series differs between compounds; nearly all actives have a fitted effect of over 50% in size
Summary of the method: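 Viable HEK293 cells reduce a cell-permeant prosubstrate; the product diffuses out and is consumed by NanoLuc in the medium to give light. Compounds went in after a 5 h incubation and plates were read over the treatment course.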

[7] = A CellTox Green Cytotoxicity Assay to monitor cytotoxicity in HEK293 cells - 16 hour (AID 1224888); also: nearly all actives have a fitted effect of over 35% in size
Summary of the method: as §2

[8] = qHTS RealTime-Glo MT Cell Viability Assay in HepG2 cells - 0 hour (AID 1224889); also: nearly all actives have a fitted effect of over 50% in size
Summary of the method: as §3

[9] = A CellTox Green Cytotoxicity Assay to monitor cytotoxicity in HepG2 cells - 8 hour (AID 1224890); also: nearly all actives have a fitted effect of over 45% in size
Summary of the method: as §1

[10] = qHTS assay to identify small molecule antagonists of the estrogen receptor alpha (ER-alpha) signaling pathway using the BG1 cell line in the presence of 0.1 nM 17-beta-estradiol - cell viability counter screen (AID 1259241); also: nearly all actives have a fitted effect of over 40% in size
Summary of the method: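 Cells were plated and left 24 hr, compounds in DMSO were pinned in, 17beta-estradiol was added to 0.1 nM final, and after 22 hr CellTiter-Fluor reagent was added for 30 min before fluorescence was read.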

[11] = qHTS assay to identify small molecule antagonists of the androgen receptor (AR) signaling pathway using the MDA cell line in the presence of 0.5 nM R1881 - cell viability counter screen (AID 1259242); also: nearly all actives have a fitted effect of over 45% in size
Summary of the method: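 Viability of MDA-kb2 cells was multiplexed with the luciferase AR readout; after 16 hr with compounds and R1881 at 0.5 nM final, CellTiter-Fluor fluorescence was recorded.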

[12] = target: Estrogen receptor (Homo sapiens) (UniProt P03372); assay: qHTS assay to identify small molecule antagonists of the estrogen receptor alpha (ER-alpha) signaling pathway using the BG1 cell line in the presence of 0.1 nM 17-beta-estradiol (AID 1259244); also: nearly all actives have a fitted effect of over 50% in size
Sequence of Estrogen receptor (Homo sapiens) (P03372 whole entry, looked up): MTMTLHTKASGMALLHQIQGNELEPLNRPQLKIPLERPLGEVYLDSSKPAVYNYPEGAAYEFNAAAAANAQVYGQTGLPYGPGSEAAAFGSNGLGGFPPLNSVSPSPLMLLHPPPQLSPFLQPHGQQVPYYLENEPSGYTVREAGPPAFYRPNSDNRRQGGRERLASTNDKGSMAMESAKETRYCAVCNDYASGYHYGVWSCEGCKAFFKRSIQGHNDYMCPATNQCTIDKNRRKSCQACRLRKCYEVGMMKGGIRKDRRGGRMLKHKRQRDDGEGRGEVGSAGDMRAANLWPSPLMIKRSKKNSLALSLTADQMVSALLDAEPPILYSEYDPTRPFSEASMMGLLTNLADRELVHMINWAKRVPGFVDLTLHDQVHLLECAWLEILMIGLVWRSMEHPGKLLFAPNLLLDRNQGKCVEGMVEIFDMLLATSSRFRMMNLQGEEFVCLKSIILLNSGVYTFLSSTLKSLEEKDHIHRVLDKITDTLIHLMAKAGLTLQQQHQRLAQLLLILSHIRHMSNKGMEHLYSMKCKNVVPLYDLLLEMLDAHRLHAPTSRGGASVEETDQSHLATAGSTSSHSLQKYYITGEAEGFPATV
Summary of the method: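 Estradiol at 0.1 nM (final) stimulates the endogenous ER-alpha of VM7Luc4E2 cells carrying an ERE-driven luciferase; compounds are co-incubated 22 h at 37C and luciferase output quantified by luminescence.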

[13] = qHTS assay to identify small molecule HDAC inhibitors (AID 1259364);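 also: wild-type HCT-116 cells with endogenous class I/II HDAC activity; top concentration of the series differs between compounds; nearly all actives have a fitted effect of over 45% in size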
Summary of the method: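 Read-out: luminescence of HDAC-Glo I/II reagent, 30 min RT, reflecting class I/II deacetylase activity in whole HCT-116 cells pre-exposed 2 h to DMSO-dissolved compounds.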

[14] = qHTS assay to identify small molecule HDAC inhibitors - cell viability counter screen (AID 1259365)
Summary of the method: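 Counter screen in wild-type HCT-116 cells: compounds dissolved in DMSO are pin-transferred onto overnight-plated cells and left 2hr at 37C. ATP-based CellTiter-Glo luminescence then measures viable cells.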

[15] = qHTS assay to identify small molecule agonists of the sonic hedgehog signaling (Shh) pathway - cell viability counter screen (AID 1259366); also: nearly all actives have a fitted effect of over 50% in size
Summary of the method: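 Cells are plated at 2,000 per well and left 4hr at 37C, 5% CO2 before compound addition. After 23hr of treatment, CellTiter-Fluor reagent is added for 1hr at 37C and fluorescence is measured.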

[16] = qHTS assay to identify small molecule antagonists of the sonic hedgehog signaling (Shh) pathway - cell viability counter screen (AID 1259367); also: nearly all actives have a fitted effect of over 55% in size
Summary of the method: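 Using CellTiter-Fluor, viability of Gli1-Luc reporter 3T3 cells is read by fluorescence in the wells used for the Shh luciferase assay. Treatment lasts 23 hr with conditioned medium, then reagent 1 hr at 37C.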

[17] = qHTS assay to identify small molecule agonists of the sonic hedgehog signaling (Shh) pathway (AID 1259368; calls by dose curve;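 also: NIH/3T3-derived 3T3Gli1-Luc cells carrying a stable Gli1-driven firefly luciferase reporter; series mostly up to about 92 µM; nearly all actives have a fitted effect of over 15% in size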)
Summary of the method: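 A Gli1 transcriptional response element controlled firefly luciferase in 3T3Gli1-Luc cells. Compounds and a positive control were added 4 hr after plating, and cells were incubated a further 24 hr at 37 C before luminescence detection.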

[18] = qHTS assay to identify small molecule antagonists of the sonic hedgehog signaling (Shh) pathway (AID 1259369; calls by dose curve; also: nearly all actives have a fitted effect of over 45% in size)
Summary of the method: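 For antagonist detection, the reporter line received test compounds together with conditioned medium, incubated 24hr at 37 C, 5% CO2, then luminescence was recorded following 30min room-temperature luciferase reagent incubation.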

[19] = target: Androgen receptor (Homo sapiens) (UniProt P10275); assay: qHTS assay to identify small molecule antagonists of the androgen receptor (AR) signaling pathway using the MDA cell line in the presence of 0.5 nM R1881 (AID 1259243); also: nearly all actives have a fitted effect of over 50% in size
Sequence of Androgen receptor (Homo sapiens) (P10275 whole entry, looked up): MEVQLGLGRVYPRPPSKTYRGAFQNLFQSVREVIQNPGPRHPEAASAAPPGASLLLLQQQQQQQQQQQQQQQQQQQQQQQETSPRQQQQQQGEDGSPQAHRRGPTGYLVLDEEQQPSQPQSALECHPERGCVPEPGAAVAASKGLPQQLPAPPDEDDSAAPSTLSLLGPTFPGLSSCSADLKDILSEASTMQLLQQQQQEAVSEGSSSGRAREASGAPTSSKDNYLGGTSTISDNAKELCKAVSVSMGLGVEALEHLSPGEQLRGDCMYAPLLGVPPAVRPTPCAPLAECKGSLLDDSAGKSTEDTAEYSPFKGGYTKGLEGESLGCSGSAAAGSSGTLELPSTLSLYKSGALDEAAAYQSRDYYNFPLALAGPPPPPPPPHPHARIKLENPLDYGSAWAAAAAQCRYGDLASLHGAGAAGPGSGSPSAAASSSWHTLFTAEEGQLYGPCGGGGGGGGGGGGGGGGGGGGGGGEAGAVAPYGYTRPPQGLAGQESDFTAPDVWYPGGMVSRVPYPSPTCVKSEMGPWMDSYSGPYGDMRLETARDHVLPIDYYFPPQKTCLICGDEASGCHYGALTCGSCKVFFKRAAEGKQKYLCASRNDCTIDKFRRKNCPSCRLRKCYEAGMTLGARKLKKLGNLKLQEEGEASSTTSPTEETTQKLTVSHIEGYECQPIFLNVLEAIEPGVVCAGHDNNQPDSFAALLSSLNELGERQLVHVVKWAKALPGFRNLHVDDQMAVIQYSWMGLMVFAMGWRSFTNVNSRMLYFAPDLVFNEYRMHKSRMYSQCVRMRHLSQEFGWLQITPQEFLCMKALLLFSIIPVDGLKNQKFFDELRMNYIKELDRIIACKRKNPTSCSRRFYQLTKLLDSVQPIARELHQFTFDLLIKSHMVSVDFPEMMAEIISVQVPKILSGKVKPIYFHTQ
Summary of the method: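 Reporter cells cultured without CO2 receive test chemicals, then 0.5 nM R1881 final; after 16 hr at 37C, ONE-Glo is added and light output recorded.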

[20] = qHTS assay to identify small molecule phospholipidosis (PLD) inducers (AID 1259344; active = well fitted curve in the direction sought with a large enough effect; an effect the other way counts as inactive or inconclusive)
Summary of the method: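 Fluorescent phospholipid staining (LipidTOX Red) measured by automated microscopy in fixed HepG2 cells after 24 h treatment; nuclei counterstained with Hoechst 33342; amiodarone as reference inducer.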
% is scaled to controls: 0 for no effect and ±100 for the full control effect.

CCC[Si](OC)(OC)OC
inactive: Potency [1] | Potency [2] | Potency [3] | outcome [4] | Potency [5] | Potency [6] | Potency [7] | Potency [8] | Potency [9] | Potency [10] | Potency [11] | Potency [12] | Potency [13] | outcome [14] | Potency [15] | Potency [16] | Potency [17]

Cc1ccc(Cl)c(OCC(O)CNC(C)(C)C)c1 (stereo not given)
inactive: Potency [1] | Potency [2] | Potency [3] | outcome [4] | Potency [5] | Potency [6] | Potency [7] | Potency [8] | Potency [9] | Potency [10] | Potency [11] | Potency [12] | Potency [13] | outcome [14] | Potency [15] | Potency [16] | Potency [17] | Potency [18]

FC(F)(Cl)C(F)(Cl)Cl
inactive: Potency [1] | Potency [2] | Potency [3] | outcome [4] | Potency [5] | Potency [6] | Potency [7] | Potency [8] | Potency [9] | Potency [10] | Potency [11] | Potency [12] | Potency [13] | outcome [14] | Potency [15] | Potency [16] | Potency [17] | Potency [18]

O=Cc1ccc([N+](=O)[O-])cc1
inactive: Potency [1] | Potency [2] | Potency [3] | outcome [4] | Potency [5] | Potency [6] | Potency [7] | Potency [8] | Potency [9] | Potency [10] | Potency [11] | Potency [12] | Potency [13] | outcome [14] | Potency [15] | Potency [16] | Potency [17] | Potency [18]

Cc1cc(C)c(C)c(O)c1
inactive: Potency [1] | Potency [2] | Potency [3] | outcome [4] | Potency [5] | Potency [6] | Potency [7] | Potency [8] | Potency [9] | Potency [10] | Potency [11] | Potency [12] | Potency [13] | outcome [14] | Potency [15] | Potency [16] | Potency [17] | Potency [18]

CCc1cnc(C(=O)O)c(C(=O)O)c1
inactive: Potency [1] | Potency [2] | Potency [3] | outcome [4] | Potency [5] | Potency [6] | Potency [7] | Potency [8] | Potency [9] | Potency [10] | Potency [11] | Potency [12] | Potency [13] | outcome [14] | Potency [15] | Potency [16] | Potency [18]

CC1(C)[C@@H]2CC[C@]3(C2)[C@@H]1C(=O)CCC3(C)C
inactive: Potency [1] | Potency [2] | Potency [3] | outcome [4] | Potency [5] | Potency [6] | Potency [7] | Potency [8] | Potency [9] | Potency [10] | Potency [11] | Potency [12] | Potency [13] | outcome [14] | Potency [15] | Potency [16] | Potency [18]

O=C(O)c1cc(C(=O)O)c(C(=O)O)cc1C(=O)O
inactive: Potency [1] | Potency [2] | Potency [3] | outcome [4] | Potency [5] | Potency [6] | Potency [7] | Potency [8] | Potency [9] | Potency [10] | Potency [11] | Potency [19] | Potency [12] | Potency [13] | outcome [14] | Potency [15] | Potency [16] | Potency [17] | Potency [18]

Cc1c(Cl)cccc1Nc1ccccc1C(=O)O
inactive: Potency [1] | Potency [2] | Potency [3] | outcome [4] | Potency [5] | Potency [6] | Potency [7] | Potency [8] | Potency [9] | Potency [10] | Potency [11] | Potency [12] | Potency [20] | Potency [13] | outcome [14] | Potency [15] | Potency [16] | Potency [17]

CC1(C)CC(=O)CC(C)(C)N1
inactive: Potency [1] | Potency [2] | Potency [3] | outcome [4] | Potency [5] | Potency [6] | Potency [7] | Potency [8] | Potency [9] | Potency [10] | Potency [11] | Potency [12] | Potency [13] | outcome [14] | Potency [15] | Potency [16] | Potency [17]

C/C(=C\C(C)CC(C)CC(C)C)C1CC(=O)OC1=O (stereo not given)
inactive: Potency [1] | Potency [2] | Potency [3] | outcome [4] | Potency [5] | Potency [6] | Potency [7] | Potency [8] | Potency [9] | Potency [10] | Potency [11] | Potency [12] | Potency [13] | outcome [14] | Potency [16] | Potency [17] | Potency [18]

C1=COCCC1
inactive: Potency [1] | Potency [2] | Potency [3] | outcome [4] | Potency [5] | Potency [6] | Potency [7] | Potency [8] | Potency [9] | Potency [10] | Potency [11] | Potency [12] | Potency [13] | outcome [14] | Potency [16] | Potency [17] | Potency [18]

CC(=O)Nc1ccn(C2COC(COC(=O)c3ccccc3)O2)c(=O)n1 (stereo not given)
inactive: Potency [1] | Potency [2] | Potency [3] | outcome [4] | Potency [5] | Potency [6] | Potency [7] | Potency [8] | Potency [9] | Potency [10] | Potency [11] | PLD induction [20] 1.43% [at 1.53 µM] | Potency [13] | Potency [15] | Potency [16] | Potency [17] | Potency [18]

Nc1cccc2c(=O)[nH][nH]c(=O)c12
inactive: Potency [1] | Potency [2] | Potency [3] | outcome [4] | Potency [5] | Potency [6] | Potency [7] | Potency [8] | Potency [9] | Potency [10] | Potency [11] | Potency [12] | Potency [13] | Potency [15] | Potency [16] | Potency [17] | Potency [18]
